We go through 9 molecules from PubChem BioAssay (EPA / NIEHS).

Values joined by “and” are separate entries in the source; they are usually repeats but may differ in a detail not shown here. Equal values may be shown once. Results filed as inconclusive are left out. Where a structure was tested more than once in an assay, its records may differ in their call. Active and inactive are the calls of the source. Rule for the calls: active = hit-call score of the fitted dose curve at least 0.9, where 1 is the maximum; inconclusive = response in the unintended direction; inactive = score below 0.9.

This experiment relates to turtle Thyroid Hormone Receptor, alpha (TRa), gene 101949057. Nature of the experiment: ATG_trTRa_XSP2: Attagene TRANS-FACTORIAL Multi-Species (XSP1) HepG2 Assay for turtle Thyroid Hormone Receptor, alpha (TRa) (AID 2283834).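 Note: hits raise reporter mRNA over the DMSO baseline so AC50 marks activators.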 The method, then:
ATG_XSP2_multi-species_TRANS is a cell-based, multiplexed assay created by modifying the existing Attagene TRANS-FACTORIAL system to include a panel of nuclear receptors from some or all the following species: human (Homo sapiens), mouse (Mus musculus), frog (Xenopus laevis), zebrafish (Danio rerio), chicken (Gallus gallus), and turtle (Chrysemys picta). The ECOTOX-FACTORIAL format uses HepG2, a human liver cell line, with measurements taken at 24 hours after chemical dosing in a 24-well plate. Xsp2 included 3 nM 6-alpha-fluorotestosterone and 1.5 nM norgestrel to stimulate the androgen receptor.ATG_trTRa_XSP2 is one of 29 assay components measured or calculated from the ATG_XSP2_multi-species_TRANS assay. It is designed to make measurements of mRNA induction, a form of inducible reporter, as detected with fluorescence intensity signals by Reverse transcription polymerase chain reaction (RT-PCR) and Capillary electrophoresis technology.The assay endpoint ATG_trTRa_XSP2 was analyzed in the positive analysis fitting direction relative to DMSO as the negative control and baseline of activity. Using a type of inducible reporter, measures of mRNA for gain-of-signal activity can be used to understand the reporter gene at the transcription factor-level as they relate to the gene TR. Furthermore, this assay endpoint can be referred to as a primary readout, because this assay has produced multiple assay endpoints where this one serves a reporter gene function. To generalize the intended target to other relatable targets, this assay endpoint is annotated to the nuclear receptor intended target family, where the subfamily is non-steroidal.
Human liver HepG2 cells are transiently transfected with multiple reporter transcription units (MRTUs) in 6-well plates using FuGene 6 reagent (Roche; 3 ml FuGene/1 mg DNA). The MRTU constructs are regulated by a cis-regulating element (promoter). […] A major difference between the CIS and TRANS system is that in CIS activities of endogenous TFs are measured, whereas the TRANS assay evaluates changes in activities of exogenous, chimeric NR-Gal4 proteins. […] At the end of 24 hour incubation, total RNA was isolated using TriZol reagent (Invitrogen). The isolated RNA is then reverse-transcribed using oligo(dT) primer and Mo-MLV reverse transcriptase (Invitrogen) with DNAse I (Ambion) treatment for 30 min. The one-tenth of the produced cDNA was amplified by PCR using Taq DNA polymerase (Invitrogen) and two reporter sequence-specific primers. The PCR products were fluorescently labeled by primer extension with 6-arboxyfluorescein (6-FAM) 5'-labeled reporter sequence-specific primer (2 min at 95 C, 20 s at 68 C and 10 min at 72 C) and these products were digested with 5U of HpaI (New England Biolabs) for 2h at 37 C. The fragments were purified using Qiaquick PCR columns (Qiagen), analyzed on an ABI 3130xL genetic analyzer (Applied Biosystems) with peak positions identified by using a set of X-rhodamine (ROX)-labeled MapMarker1000 molecular weight standards (BioVentures). The raw capillary electrophoresis data was processed using Attagraph software (Attagene).
Regarding `C#C[C@]1(O)CC[C@H]2[C@@H]3CCC4=CC(=O)CC[C@@H]4[C@H]3CC[C@@]21C`, the result was inactive. For the molecule `O=C(O)Cc1cc(I)c(Oc2cc(I)c(O)c(I)c2)c(I)c1`, the AC50 (in general, the concentration giving half of the maximal activity seen) was 91.9 nM (active) and 48.7 nM (active). `Oc1cc2ccccc2c2ccccc12`: the result was inactive and the AC50 is 10.6 µM (active). On to `CCC(=C(c1ccc(O)cc1)c1ccc(OCCN(C)C)cc1)c1ccccc1`, for which the call was inactive. As for `CCCOC(=O)c1ccc(O)cc1`, the molecule was called inactive.

`O=c1c(-c2ccc(O)cc2)coc2cc(O)ccc12`: the result was inactive.

Consider `CC[C@H](c1ccc(O)cc1)[C@@H](CC)c1ccc(O)cc1`, for which the result was inactive. For `CCC(C)(C)C1CCC(O)CC1` (stereo not given), the outcome was inactive. As for `c1ccc2c(c1)ccc1ccccc12`, the molecule was called inactive.
